Results taken from PubChem BioAssay (NCI).
Compounds without any hit were thinned out: in the full panel of roughly 83,000, 20% have a hit.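 96-well plates, one dose, 48 hours. Percent growth reported; active if below 10.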 Activity calls are given as the source filed them.

Each compound was assayed on HL-60(TB) leukemia (assay: NCI-60 one-dose screen, 48 h (100 = growth as untreated, 0 = no growth, -100 = all killed)). Conditions: 10 µM unless noted.
`COc1ccc(/C=C/c2nc3ccccc3nc2/C=C/c2ccc(OC)cc2)cc1` was tested, and the growth was 105% (inactive).
In the case of `CCCn1ccnc1C(O)c1ccc(OCc2ccccc2)c(OC)c1` (centres undefined), the growth is reported as 96.7% (inactive).
With `COc1ccc(Cn2cc(COc3cc(/C=C/C(=O)c4cc(OC)c(OC)c(OC)c4)ccc3OC)nn2)cc1` the growth was 80.3% (inactive).
`CN1CCN(c2ccc(NC(=O)c3cncnc3Nc3ccc4c(ccn4Cc4cccc(F)c4)c3)cc2)CC1` was tested, and the growth was -54.3% (active).
For `N=C(N)c1ccc(-c2ccc(-c3ccccc3)s2)cc1`, the growth was -34.2% (active).
`C=C(C)[C@@H]1CC[C@]2(C(=O)O)CC[C@]3(C)[C@H](CC[C@@H]4[C@@]5(C)C[C@@H](CC#Cc6ccccc6)C(=O)C(C)(C)[C@@H]5CC[C@]43C)[C@@H]12` was tested, and the growth was 3.03% (active).
With `COc1ccc2nc3cc(Cl)ccc3c(Nc3cc(CN4CCCC4)c(O)c(CN4CCCC4)c3)c2n1` the growth was -20.4% (active).
For `COc1cc(NC(C)CCCN2C(=O)c3ccccc3C2=O)c2nc(C)ccc2c1OC` (centres undefined), the growth was 69.6% (inactive).
In the case of `COc1ccc(CNc2c3ccccc3nc3ccccc23)cc1`, the growth is reported as 43% (inactive).
In the case of `C=CCC(OC(C)=O)c1ccc(C(C)C)cc1` (centres undefined), the growth is reported as 83.1% (inactive).
`c1ccc2cc(Cn3cc(CSc4nc5ccccc5s4)nn3)ccc2c1` was tested, and the growth was 102% (inactive).
In the case of `Clc1nc(Cl)c2ncn(CCOCCn3cnc4c(Cl)nc(Cl)nc43)c2n1`, the growth is reported as -70.6% (active).
For `COc1ccc(-c2nc3cc(C(=O)Nc4cc(OC)c(OC)c(OC)c4)ccc3n2C2CCCCC2)cc1`, the growth was 85.9% (inactive).
`COC(=O)c1c[nH]c2cc(OC(C)C)c(OC(C)C)cc2c1=O` was tested, and the growth was 106% (inactive).
